Drawing on PubChem BioAssay (Tox21), this text covers Potency for 40 compounds.

Each structure is given as a SMILES string. Inconclusive results are not listed. A call without a number means that no potency is given here. Calls of active or inactive are those of the source. Calls follow the shape of the full dose curve.

In the first assay the target is Acetylcholinesterase (Homo sapiens) (UniProt P22303). The assay can be described thus: Acetylcholinesterase (AChE) small molecule antagonists: fluorescence cell-based qHTS assay (AID 1347398). Also: nearly all actives have a fitted effect of over 50% in size. Also: potency is read from the fitted curve at half-maximal effect. Particulars: SH-SY5Y cells; Potency: AChE activity; outcome: AChE activity; series mostly up to 115 µM. Put shortly: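 Cellular AChE activity read as thiocholine from acetylthiocholine hydrolysis, detected by Thiolite Green fluorescence at 490/520 nm after 40 min at room temperature. Compounds were pre-incubated 30 min at 37 C on adherent SH-SY5Y cells.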
Chain of Acetylcholinesterase (Homo sapiens) (P22303 whole entry, looked up): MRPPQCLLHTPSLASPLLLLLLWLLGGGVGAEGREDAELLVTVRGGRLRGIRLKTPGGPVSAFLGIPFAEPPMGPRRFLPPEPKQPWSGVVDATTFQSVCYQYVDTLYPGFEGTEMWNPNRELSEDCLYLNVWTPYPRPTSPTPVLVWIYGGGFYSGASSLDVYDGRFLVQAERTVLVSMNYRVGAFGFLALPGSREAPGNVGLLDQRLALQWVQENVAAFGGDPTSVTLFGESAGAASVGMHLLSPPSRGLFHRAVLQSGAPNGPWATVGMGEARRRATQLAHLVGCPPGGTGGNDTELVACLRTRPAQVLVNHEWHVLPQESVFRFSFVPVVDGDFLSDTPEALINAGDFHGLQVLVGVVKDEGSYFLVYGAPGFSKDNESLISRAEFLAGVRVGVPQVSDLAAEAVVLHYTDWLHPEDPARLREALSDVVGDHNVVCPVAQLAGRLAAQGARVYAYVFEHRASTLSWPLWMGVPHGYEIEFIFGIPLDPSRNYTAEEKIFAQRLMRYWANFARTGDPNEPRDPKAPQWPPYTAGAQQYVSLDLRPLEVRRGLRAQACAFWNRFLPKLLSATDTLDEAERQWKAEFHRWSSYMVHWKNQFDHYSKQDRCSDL
In general terms: Quantitative high-throughput screening tests each substance at several concentrations.
In the case of `CCCC(=O)O`, the Potency entry was “inactive”. On the same count and under the same terms, under `Cc1ccc(/C(=C\CN2CCCC2)c2ccccn2)cc1` stands “inactive”; under `CCCC1O[C@@H]2C[C@H]3[C@@H]4CCC5=CC(=O)C=C[C@]5(C)[C@H]4[C@@H](O)C[C@]3(C)[C@]2(C(=O)CO)O1` (stereo partly drawn), “inactive”; under `CCCCCCCCCCCCSC#N`, “inactive”. Same read-out and setting: under `CC(C)(C)c1cc(O)c(C(C)(C)C)cc1O` stands “inactive”; under `O=C(Nc1ccc(Cl)c(Cl)c1)C1CC1`, “inactive”; under `O=C(Nc1ccc([N+](=O)[O-])cc1Cl)c1cc(Cl)ccc1O`, “inactive”.

Turning to `O=S(=O)(c1cccc2cnccc12)N1CCCNCC1`, the Potency entry is “inactive”. Regarding `Oc1ccccc1C=NCc1ccccc1`, the Potency result was “inactive”. On the same count and under the same terms, under `O=C(c1cc(O)c(O)c(O)c1)c1ccc(O)c(O)c1O` stands “inactive”. For the compound `COC(=O)C1=C(C)NC(C)=C(C(=O)OC)C1c1ccccc1[N+](=O)[O-]`, the Potency result is “inactive”.

Consider `CC1=C(C(=O)O)N2C(=O)[C@@H](NC(=O)[C@H](N)c3ccccc3)[C@H]2SC1`, for which the Potency entry is “inactive”.

As to `CCCCNC(=S)NCCCC`, the Potency entry was “inactive”. The same measure, in the same setting: under `O=c1[nH]cccc1O` stands “inactive”. The same measure, in the same setting: in the case of `CCCCCCCC(C)=O` it was “inactive”; in that of `CCOc1ccc2nc(N)sc2c1`, “inactive”. Regarding `COc1ccc(CCN(C)CCCC(C#N)(c2ccc(OC)c(OC)c2)C(C)C)cc1OC` (stereo not drawn), the Potency result was “inactive”. As for `CC(C)NCC(O)COc1ccc(CC(N)=O)cc1` (stereo not drawn), the Potency result was “inactive”.

Turning to `c1ccc2cc3ccccc3cc2c1`, the Potency result is “inactive”. For the compound `CC(C)(C)NCC(O)c1ccc(O)c(CO)c1` (stereo not drawn), the Potency result was “inactive”. Still for that read-out and setting: in the case of `CC/C=C\CCO` it was “inactive”. Consider `O=C(O)CCS`, for which the Potency result was “inactive”. The same measure, in the same setting: under `CC(C)(C)NC(=O)[C@@H]1C[C@@H]2CCCC[C@@H]2CN1C[C@@H](O)[C@H](Cc1ccccc1)NC(=O)[C@H](CC(N)=O)NC(=O)c1ccc2ccccc2n1` stands “inactive”. As to `CCCCCCN`, the Potency result was “inactive”. Same read-out and setting: under `CCN(CC)S(=O)(=O)c1ccc(C(=O)O)cc1` stands “inactive”; under `C=COC(=O)C(C)(CC)CCC(C)C` (stereo not drawn), “inactive”; under `CCCCCCCCCCCCCOS(=O)(=O)O`, “inactive”. The same measure, in the same setting: in the case of `C[N+]1(C)CCC(OC(=O)C(O)(c2ccccc2)C2CCCC2)C1` (stereo not drawn) it was “inactive”. Same read-out and setting: in the case of `O=C(O)CCC(=O)c1ccc(-c2ccccc2)cc1` it was “inactive”.

On to `OCc1cccnc1`, for which the Potency result is “inactive”.

In the case of `CCCCCCCCCCCCCCCCCC(=O)OCC(O)CO` (stereo not drawn), the Potency result was “inactive”. On the same count and under the same terms, under `Cc1ccc2c(n1)Oc1ccc(C(C)C(=O)OCC(=O)N(C)C)cc1C2` (stereo not drawn) stands 4.9 µM (active). In the case of `Cc1ccc(C=O)cc1C`, the Potency entry is “inactive”.

`C=CC(=O)OCCOCCOCCOCCOC(=O)C=C`: the Potency result was “inactive”.

In the case of `OCCCCC(O)CO` (stereo not drawn), the Potency result was “inactive”. On the same count and under the same terms, under `CC1CCc2cc(F)cc3c(=O)c(C(=O)O)cn1c23` (stereo not drawn) stands “inactive”; under `CCCCCCCC/C=C\CCCCCCCC(=O)OCCOC(=O)CCCCCCC/C=C\CCCCCCCC`, “inactive”; under `CCCCN(C)C`, “inactive”. Regarding `COc1nc(C)nc(N)n1`, the Potency result is “inactive”. `c1cc(N(CC2CO2)CC2CO2)ccc1Cc1ccc(N(CC2CO2)CC2CO2)cc1` (stereo not drawn): the Potency entry was “inactive”.

For the next assay the target is unchanged. The assay is described as follows: Acetylcholinesterase (AChE) small molecule antagonists: enzyme-based qHTS assay with human liver microsomes (AID 1347399). Also: nearly all actives have a fitted effect of over 60% in size. Particulars: Potency: qHTS inhibition; outcome: qHTS inhibition; series mostly up to 115 µM. The gist of the method: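 Recombinant human AChE (50 mU/mL in the enzyme mix) and human liver microsomes (0.25 mg/mL final) were preincubated with compound and NADPH (0.25 mg/mL final) for 30 min at 37 C. Acetylthiocholine/DTNB was then added; thiocholine was read colorimetrically after 10 min at room temperature.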
Consider `CCCC(=O)O`, for which the Potency result was “inactive”. On the same count and under the same terms, under `CCCCCCCCCCCCSC#N` stands “inactive”; under `O=C(Nc1ccc(Cl)c(Cl)c1)C1CC1`, “inactive”; under `O=C(Nc1ccc([N+](=O)[O-])cc1Cl)c1cc(Cl)ccc1O`, “inactive”. Still for that read-out and setting: under `O=c1[nH]cccc1O` stands “inactive”. Still for that read-out and setting: under `CCCCCCCC(C)=O` stands “inactive”; under `CCCCCCN`, “inactive”. Take `C=COC(=O)C(C)(CC)CCC(C)C` (stereo not drawn): the Potency result is “inactive”. On the same count and under the same terms, under `CCCCCCCCCCCCCOS(=O)(=O)O` stands “inactive”; under `O=C(O)CCC(=O)c1ccc(-c2ccccc2)cc1`, “inactive”; under `Cc1ccc2c(n1)Oc1ccc(C(C)C(=O)OCC(=O)N(C)C)cc1C2` (stereo not drawn), “inactive”.

For the compound `C=CC(=O)OCCOCCOCCOCCOC(=O)C=C`, the Potency entry was “inactive”.

As for `OCCCCC(O)CO` (stereo not drawn), the Potency result was “inactive”. The same measure, in the same setting: in the case of `CC1CCc2cc(F)cc3c(=O)c(C(=O)O)cn1c23` (stereo not drawn) it was “inactive”; in that of `CCCCCCCC/C=C\CCCCCCCC(=O)OCCOC(=O)CCCCCCC/C=C\CCCCCCCC`, “inactive”; in that of `CCCCN(C)C`, “inactive”. Regarding `COc1nc(C)nc(N)n1`, the Potency entry is “inactive”. The same measure, in the same setting: in the case of `c1cc(N(CC2CO2)CC2CO2)ccc1Cc1ccc(N(CC2CO2)CC2CO2)cc1` (stereo not drawn) it was “inactive”.
